According to PubChem BioAssay AID1159580 (chemical genetic matrix, 2015):
Screen size: about 5,500 compounds; about 2,000 (36%) were called active. About 18% were inconclusive and are not listed. Cut-off read from the data, not from the text of the source: active = normalized growth mostly below about 0.91 (no sharp cut-off); inconclusive = no clear call, values can overlap the other calls; inactive = mostly above about 0.92. Some of the results follow.

Assay: chemical genetic growth profiling, strain panel (AID 1159580);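 note: tested at 20 µM; growth read once vehicle control cultures reached saturation at 30 °C; 1 = growth at the plate median or of vehicle wells; lower values mean less growth of the strain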
Settings: growth OD
[1] = S. cerevisiae deletion strains, locus YAL013W, strain DEP1, active compounds read low
[2] = S. cerevisiae deletion strains, locus YAL040C, strain CLN3, active compounds read low
[3] = S. cerevisiae deletion strains, locus YCL061C, strain MRC1 (second series), active compounds read low
[4] = S. cerevisiae deletion strains, locus YDR363W, strain ESC2, active compounds read low
[5] = S. cerevisiae deletion strains, locus YER002W, strain NOP16, active compounds read low
[6] = S. cerevisiae deletion strains, locus YGR078C, strain PAC10, active compounds read low
[7] = S. cerevisiae deletion strains, locus YJR075W, strain HOC1, active compounds read low
[8] = S. cerevisiae deletion strains, locus YMR307W, strain GAS1, active compounds read low
[9] = S. cerevisiae deletion strains, locus YNL175C, strain NOP13, active compounds read low
[10] = S. cerevisiae deletion strains, locus YNL197C, strain WHI3, active compounds read low
[11] = S. cerevisiae deletion strains, locus YNL224C, strain SQS1, active compounds read low
[12] = S. cerevisiae deletion strains, locus YOR083W, strain WHI5 (second series), active compounds read low
[13] = S. cerevisiae deletion strains, locus YPL055C, strain LGE1, active compounds read low
[14] = S. cerevisiae deletion strains, locus YPL241C, strain CIN2, active compounds read low
[15] = S. cerevisiae deletion strains, locus YMR263W, strain SAP30, active compounds read low
[16] = S. cerevisiae deletion strains, locus YNL153C, strain GIM3, active compounds read low
[17] = S. cerevisiae deletion strains, locus YNL322C, strain KRE1, active compounds read low
[18] = S. cerevisiae deletion strains, locus YDR150W, strain NUM1, active compounds read low
[19] = S. cerevisiae deletion strains, locus YGR229C, strain SMI1, active compounds read low
[20] = S. cerevisiae deletion strains, locus YHR030C, strain SLT2, active compounds read low
[21] = S. cerevisiae deletion strains, locus YHR079C, strain IRE1, active compounds read low
[22] = S. cerevisiae deletion strains, locus YJL095W, strain BCK1, active compounds read low
[23] = S. cerevisiae deletion strains, locus YJR066W, strain TOR1, active compounds read low
[24] = S. cerevisiae deletion strains, locus YLR113W, strain HOG1, active compounds read low
[25] = S. cerevisiae deletion strains, locus YNL183C, strain NPR1, active compounds read low
[26] = S. cerevisiae deletion strains, locus YOR231W, strain MKK1, active compounds read low
[27] = S. cerevisiae deletion strains, locus YPL256C, strain CLN2, active compounds read low
[28] = S. cerevisiae deletion strains, locus YDL101C, strain DUN1, active compounds read low
[29] = S. cerevisiae deletion strains, locus YBR229C, strain ROT2, active compounds read low
[30] = S. cerevisiae deletion strains, locus YCL061C, strain MRC1, active compounds read low
[31] = S. cerevisiae deletion strains, locus YEL061C, strain CIN8, active compounds read low
[32] = S. cerevisiae deletion strains, locus YHR087W, strain rtc3, active compounds read low
[33] = S. cerevisiae deletion strains, locus YJR043C, strain POL32, active compounds read low
[34] = S. cerevisiae deletion strains, locus YLR039C, strain RIC1, active compounds read low
[35] = S. cerevisiae deletion strains, locus YLR058C, strain SHM2 (second series), active compounds read low
[36] = S. cerevisiae deletion strains, locus YLR085C, strain ARP6, active compounds read low
[37] = S. cerevisiae deletion strains, locus YLR262C, strain YPT6, active compounds read low
[38] = S. cerevisiae deletion strains, locus YML094W, strain GIM5, active compounds read low
[39] = S. cerevisiae deletion strains, locus YMR219W, strain ESC1, active compounds read low
[40] = S. cerevisiae deletion strains, locus YNL298W, strain CLA4 (second series), active compounds read low
[41] = S. cerevisiae deletion strains, locus YNR030W, strain Alg12, active compounds read low
[42] = S. cerevisiae deletion strains, locus YPR135W, strain CTF4, active compounds read low
[43] = S. cerevisiae strains, strain wild type, active compounds read low

Measured: normalized growth

CCCN(CCC)C1CCc2ccc(O)cc2C1 (centres undefined)
inactive: [1] 1.03 | [2] 1.1 | [3] 1.01 | [4] 1.01 | [5] 1.01 | [6] 0.993 | [7] 1 | [8] 1.02 | S. cerevisiae deletion strains, locus YNL128W, strain TEP1, active compounds read low 1.02 | [9] 1.01 | [10] 1.01 | [11] 0.995 | [12] 0.991 | [13] 1.02 | [14] 1.01

CCCN(CCC)[C@@H]1CCc2ccc(O)cc2C1
inactive: [1] 0.964 | [2] 1.03 | [3] 0.988 | [4] 0.989 | [5] 0.972 | [15] 0.983 | [8] 1.01 | [16] 0.978 | [9] 0.982 | [10] 0.982 | [11] 1.01 | [17] 0.978 | [12] 0.996 | [13] 0.988

CC[C@@H]1Cc2cc(O)ccc2C2=C1c1ccc(O)cc1C[C@H]2CC
active: [2] 0.852 | [6] 0.777 | [9] 0.904 | [11] 0.643 | [12] 0.507
inactive: [1] 1.01 | [3] 0.995 | [18] 0.996 | [4] 1.02 | [5] 1.02 | [19] 1.04 | [7] 0.991 | [10] 0.954 | [17] 0.993 | [13] 1.01

CC(=O)N[C@@H]1[C@@H](O)[C@H](O)[C@@H](CO)O[C@H]1O
inactive: [20] 0.993 | [21] 0.975 | [22] 0.995 | [23] 0.917 | [24] 0.993 | [25] 0.898 | [26] 0.99 | [27] 0.967

COc1ccc(/C(C#N)=C2C=C/C(=N/O)C(Cl)=C\2)cc1
active: [24] 0.851
inactive: S. cerevisiae deletion strains, locus YAR019C, strain CDC15, active compounds read low 0.972 | S. cerevisiae deletion strains, locus YBL105C, strain PKC1, active compounds read low 0.975 | S. cerevisiae deletion strains, locus YBR135W, strain CKS1, active compounds read low 0.959 | S. cerevisiae deletion strains, locus YBR136W, strain MEC1, active compounds read low 0.954 | S. cerevisiae deletion strains, locus YBR160W, strain CDC28, active compounds read low 0.976 | S. cerevisiae deletion strains, locus YDL017W, strain CDC7, active compounds read low 0.984 | S. cerevisiae deletion strains, locus YDL028C, strain MPS1, active compounds read low 0.976 | [28] 0.971 | S. cerevisiae deletion strains, locus YDL108W, strain KIN28, active compounds read low 0.969 | S. cerevisiae deletion strains, locus YDL132W, strain cdc53, active compounds read low 0.948 | S. cerevisiae deletion strains, locus YDL214C, strain PRR2, active compounds read low 0.918 | S. cerevisiae deletion strains, locus YDR052C, strain DBF4, active compounds read low 0.966 | S. cerevisiae deletion strains, locus YDR054C, strain cdc34, active compounds read low 0.958 | S. cerevisiae deletion strains, locus YDR226W, strain ADK1, active compounds read low 0.955 | S. cerevisiae deletion strains, locus YDR477W, strain SNF1, active compounds read low 0.898 | S. cerevisiae deletion strains, locus YER123W, strain YCK3, active compounds read low 0.898 | S. cerevisiae deletion strains, locus YER133W, strain GLC7, active compounds read low 0.906 | S. cerevisiae deletion strains, locus YFL009W, strain cdc4, active compounds read low 0.962 | S. cerevisiae deletion strains, locus YFL029C, strain CAK1, active compounds read low 0.965 | S. cerevisiae deletion strains, locus YFR003C, strain YPI1, active compounds read low 0.97 | S. cerevisiae deletion strains, locus YFR019W, strain FAB1, active compounds read low 0.949 | S. cerevisiae deletion strains, locus YFR028C, strain CDC14, active compounds read low 0.948 | S. cerevisiae deletion strains, locus YGR040W, strain KSS1, active compounds read low 0.864 | S. cerevisiae deletion strains, locus YGR052W, strain FMP48, active compounds read low 0.925 | S. cerevisiae deletion strains, locus YGR092W, strain DBF2, active compounds read low 0.822 | [20] 0.879 | [21] 0.996 | S. cerevisiae deletion strains, locus YHR082C, strain KSP1, active compounds read low 0.937 | S. cerevisiae deletion strains, locus YHR205W, strain SCH9, active compounds read low 0.775 | S. cerevisiae deletion strains, locus YIL147C, strain SLN1, active compounds read low 0.968 | [22] 0.842 | S. cerevisiae deletion strains, locus YJL128C, strain PBS2, active compounds read low 0.942 | S. cerevisiae deletion strains, locus YJL157C, strain FAR1, active compounds read low 0.926 | S. cerevisiae deletion strains, locus YJR016C, strain ILV3, active compounds read low 0.954 | S. cerevisiae deletion strains, locus YJR066W, strain TOR1 (second series), active compounds read low 0.85 | [23] 0.887 | S. cerevisiae deletion strains, locus YKL048C, strain ELM1, active compounds read low 0.929 | S. cerevisiae deletion strains, locus YKL067W, strain YNK1, active compounds read low 0.932 | S. cerevisiae deletion strains, locus YKL101W, strain HSL1, active compounds read low 0.893 | S. cerevisiae deletion strains, locus YKL193C, strain SDS22, active compounds read low 0.964 | S. cerevisiae deletion strains, locus YKL203C, strain TOR2, active compounds read low 0.866 | S. cerevisiae deletion strains, locus YLR133W, strain CKI1, active compounds read low 0.913 | S. cerevisiae deletion strains, locus YLR403W, strain SFP1, active compounds read low 0.866 | S. cerevisiae deletion strains, locus YML070W, strain DAK1, active compounds read low 0.915 | S. cerevisiae deletion strains, locus YMR001C, strain CDC5, active compounds read low 0.959 | S. cerevisiae deletion strains, locus YMR205C, strain PFK2 (second series), active compounds read low 0.941 | S. cerevisiae deletion strains, locus YMR277W, strain FCP1, active compounds read low 0.967 | S. cerevisiae deletion strains, locus YNL006W, strain LST8, active compounds read low 0.985 | S. cerevisiae deletion strains, locus YNL020C, strain ARK1, active compounds read low 0.922 | S. cerevisiae deletion strains, locus YNL161W, strain CBK1, active compounds read low 0.973 | [25] 0.862 | S. cerevisiae deletion strains, locus YNL207W, strain RIO2, active compounds read low 0.961 | S. cerevisiae deletion strains, locus YNL222W, strain SSU72, active compounds read low 0.971 | S. cerevisiae deletion strains, locus YNL307C, strain MCK1 (second series), active compounds read low 0.874 | S. cerevisiae deletion strains, locus YOL078W, strain AVO1, active compounds read low 0.958 | S. cerevisiae deletion strains, locus YOL136C, strain PFK27, active compounds read low 0.894 | S. cerevisiae deletion strains, locus YOR061W, strain CKA2, active compounds read low 0.903 | S. cerevisiae deletion strains, locus YOR119C, strain RIO1, active compounds read low 0.87 | [26] 0.905 | S. cerevisiae deletion strains, locus YOR329C, strain SCD5, active compounds read low 0.985 | S. cerevisiae deletion strains, locus YPL031C, strain PHO85, active compounds read low 0.854 | S. cerevisiae deletion strains, locus YPL153C, strain RAD53, active compounds read low 0.899 | S. cerevisiae deletion strains, locus YPL204W, strain HRR25, active compounds read low 0.864 | S. cerevisiae deletion strains, locus YPL209C, strain IPL1, active compounds read low 0.977 | [27] 0.967 | S. cerevisiae deletion strains, locus YPR025C, strain CCL1, active compounds read low 0.977 | S. cerevisiae deletion strains, locus YPR106W, strain ISR1, active compounds read low 0.96 | S. cerevisiae deletion strains, locus YPR111W, strain DBF20, active compounds read low 0.942 | S. cerevisiae deletion strains, strain NNK1, active compounds read low 0.979 | S. cerevisiae deletion strains, strain TSCII, active compounds read low 0.959

Cc1ccc(S(=O)(=O)/C(C#N)=N\O)cc1
inactive: [1] 0.989 | [29] 0.999 | [30] 1.01 | [28] 1.01 | [18] 1.02 | [31] 0.985 | [6] 0.997 | [19] 0.988 | [20] 0.948 | [32] 0.979 | S. cerevisiae deletion strains, locus YJL187C, strain SWE1, active compounds read low 0.987 | [33] 0.977 | [7] 1.03 | [34] 0.98 | [35] 0.997 | [36] 1.04 | [37] 0.984 | [38] 1.02 | [39] 1 | [15] 0.932 | [8] 1.12 | [16] 0.989 | [40] 0.977 | [17] 0.993 | [41] 0.998 | [13] 1.11 | [14] 1.02 | [42] 0.906 | [43] 0.971

Cc1ccc(/C(C#N)=C2C=C/C(=N/O)C(Cl)=C\2Cl)cc1
inactive: [1] 0.953 | [29] 0.961 | [30] 0.965 | [28] 0.983 | [18] 0.963 | [31] 0.959 | [6] 0.975 | [32] 1 | [33] 1.01 | [7] 1 | [34] 0.865 | [35] 0.999 | [36] 0.825 | [38] 0.973 | [39] 0.991 | [15] 0.984 | [8] 0.721 | [16] 0.962 | [40] 0.885 | [17] 0.98 | [13] 0.949 | [14] 0.952 | [42] 0.681 | [43] 0.929
active: [20] 0.631 | [37] 0.816 | [41] 0.877
